Screening data from PubChem.
rCAG binder: molecules binding r(CAG) RNA repeats; r(CAG) RNA repeat, TO-PRO-1 dye displacement fluorescence; 1.3% of 370,000 active; inhibition, % at 3 µM;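 active = inhibition above the plate cutoff, the mean of all test compounds on that plate plus 3 SD, cut at about 35% in these data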;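 also: 0% = DMSO alone and 100% = 100 µM mitoxantrone as full dye displacement; higher means more dye released from RNA so lower well fluorescence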
MBD2 inh: blocks human MBD2 binding to methylated DNA; TR-FRET, MBD2 binding to methylated oligonucleotide; inhibition, % at 4.4 µM; 0.31% of 370,000 active; AID 686964; in the data active = inhibition above about 13%
DNMT1 inh: blocks human DNA methyltransferase DNMT1. P26358. DNMT1 molecular beacon, Hinp1I cleavage, fluorescence. inhibition (reported as % activation of signal), % at 10 µM. 0.83% of 360,000 active. AID 588458; in the data active = inhibition above about 50%
PG9 binder: small molecules binding HIV-1 gp120 antibody PG9; 0.43% of 360,000 active; inhibition, % at 6.7 µM; TR-FRET gp120-PG9 antibody binding; AID 624416; in the data active = inhibition above about 8.5%
LEDGF integ inh: blocks HIV-1 LEDGF/p75-dependent DNA integration | TR-FRET IN-LEDGF/p75 DNA integration, Eu/Cy5 | inhibition, % at 3.7 µM | 0.64% of 370,000 active;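 active = inhibition above the screen-wide mean plus 3 SD, cut at about 13% in these data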;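 also: signal is the Cy5 over europium emission ratio at 671 and 618 nm; 0% = plate median of compound wells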
UHRF1 binding: blocks human UHRF1 binding to methylated DNA. UHRF1 binding to methylated oligo, TR-FRET. AID 687016. 0.75% of 370,000 active. Q96T88. inhibition, % at 4.4 µM; in the data active = inhibition above about 21%;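 also: UHRF1 SRA domain binding a hemimethylated CpG hairpin DNA probe; 0% = median of test compound wells and 100% = reference inhibitor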
DNMT1 inh conf: confirmation of human DNMT1 inhibitors | shares compounds with DNMT1 inh | DNMT1 molecular beacon HinP1I cleavage, fluorescence | inhibition, % at 10 µM | 8% of 2,300 active;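 active = average inhibition of at least 30% in the single-concentration confirmation test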
Beacon interf: beacon fluorescence artifact counter-screen; shares compounds with DNMT1 inh; DNMT1 molecular beacon spectral interference counterscreen, fluorescence 485/520; activation (fluorescence interference), % at 10 µM; 1% of 2,300 active;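 active = activation of at least 30% at 10 µM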;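 also: DNMT1 catalytic domain with a HinP1I cleavage step and a FAM/dabcyl DNA beacon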
The depositor's hits bear a star; x = no result given. Most compounds without a hit are left out; they make up all but 3.5% or so of the library.

SMILES | rCAG binder | MBD2 inh | DNMT1 inh | PG9 binder | LEDGF integ inh | UHRF1 binding | DNMT1 inh conf | Beacon interf
O=C(CSc1nnc(SCc2ccccc2)s1)N/N=C/C=C\c1ccco1 | 25 | -1 | 88* | -2 | 1 | 3 | 9 | -1
CCC1Oc2nc(SC)nnc2-c2ccccc2N1C(=O)c1ccccc1 (stereo not given) | -1 | 2 | 54* | 0 | 2 | -3 | 5 | 6
COC(=O)[C@]12CCCCC=C1N(Cc1ccc(Cl)cc1Cl)C(=O)[C@H](CC(=O)NCc1ccc(C)o1)C2 | 9 | 2 | x | 1 | 2 | -3 | x | x
O=[N+]([O-])c1ccc(COc2cccc(CNc3ccc(Br)cc3)c2)cc1 | 6 | -2 | 71* | 1 | -2 | 0 | 5 | 6
COc1ccc2nc(SCC(=O)N3CC(=O)Nc4ccccc43)c(C#N)cc2c1 | 7 | 3 | -6 | 0 | -2 | 0 | x | x
COc1ccc(S(=O)(=O)N2CCCOC2CNC(=O)C(=O)NCc2ccco2)cc1C (stereo not given) | 1 | -1 | 71* | 1 | -4 | -2 | 2 | 7
CCc1ccc(NC(=O)c2noc3c2CCC3)cc1 | 21 | 11 | 80* | 1 | 8 | 11 | 10 | 6
O=[N+]([O-])c1ccc(COc2ccc(CNc3ccccc3)cc2)cc1 | 3 | 0 | 0 | -1 | -3 | -1 | x | x
Cc1ccc(Cn2c(=N)c(C(=O)NCc3ccco3)cc3c(=O)n4ccccc4nc32)cc1 | 10 | 0 | 82* | 2 | 6 | -3 | 3 | -5
O=C(/C=C/c1ccco1)N1CCC(Cc2ccccc2)CC1 | 3 | -5 | 87* | 0 | 3 | -2 | 7 | -2
COC(=O)[C@]12C[C@H](CC(=O)N3CCCC3)C(=O)N(Cc3ccccc3)C1=C[C@H](C1CCCC1)O[C@@H]2C | -1 | -5 | x | 1 | 1 | -2 | x | x
CC(C)(C)S(=O)(=O)N1C[C@@H]2CC/C=C\C/C=C\2[C@H]1CCO | 2 | -6 | 6 | 1 | 3 | 0 | x | x
COc1cccc2cc(-c3cc(=O)oc4cc(C)c(OCC(C)=O)cc34)oc12 | 10 | 2 | 63* | 0 | 0 | 0 | 1 | -2
Cc1cc(Cl)ccc1OCC(=O)Nc1cccc(S(=O)(=O)NC2=NCCCCC2)c1 | -4 | 3 | 95* | -2 | -2 | 1 | 3 | 2
CCOc1ccc(-n2c(SCC(=O)N3CCc4ccccc43)nnc2-c2c[nH]c3ccccc23)cc1 | 3 | -6 | 80* | 0 | 0 | 0 | -1 | -6
COc1cc(/C=N/Nc2ccccc2)ccc1OC(=O)c1cccs1 | 8 | 5 | x | -1 | -3 | 2 | x | x
O=C(CN1C(=O)S/C(=C\c2ccc(O)c([N+](=O)[O-])c2)C1=O)Nc1ccc(N2CCOCC2)cc1 | -1 | 0 | 0 | -2 | 2 | 0 | x | x
O=C(Cn1cnc2cc([N+](=O)[O-])ccc2c1=O)N(Cc1ccccc1)C1CCS(=O)(=O)C1 (stereo not given) | 6 | 1 | -4 | -1 | 2 | 1 | x | x
C=CCn1c(SCC(=O)NC(=O)NCc2ccco2)nc2sc(CC)cc2c1=O | 4 | 4 | 62* | 0 | 4 | 15 | 6 | 2
CCCCN1C(=O)/C(=C/C=C2/CC(C)(C)CN2C)SC1=S | -8 | -3 | 76* | -1 | 4 | -4 | 81* | 85*
CN(Cc1ccccc1)C(=O)COC(=O)c1cc([N+](=O)[O-])ccc1N1CCOCC1 | -5 | 0 | 111* | 0 | -4 | -1 | 2 | 2
O=c1[nH]c(=O)n(C2OC(CO)C(O)C(O)C2O)cc1F (stereo not given) | 0 | 3 | x | -2 | 0 | -1 | x | x
CCOC(=O)[C@@]12CN(C(=O)OC(C)(C)C)CC=C1N(Cc1ccc(OC)cc1)C(=O)[C@H]2CC(=O)NCCc1ccccc1OC | 0 | 0 | x | x | -2 | -2 | x | x
NC(=O)CC(NC(=O)Cc1ccc(Br)cc1)c1ccc(N2CCC(Br)CC2)c([N+](=O)[O-])c1 (stereo not given) | 4 | 2 | 77* | 1 | -6 | -1 | -4 | -3
O=C(C1=C(O)C(=O)N(CCN2CCOCC2)C1c1cccc(O)c1)c1cc2ccccc2o1 (stereo not given) | 7 | -7 | -4 | 3 | 5 | -6 | x | x
